Test results from PubChem BioAssay (NCATS).
Records with an inconclusive call do not appear. Activity calls are given as the source filed them. Unless noted, calls follow the shape of the dose curve; as a rule, active = well fitted curve in the direction sought with a large enough effect; inconclusive = small, poorly fitted or top-dose-only effect, or another doubt; inactive = no such curve, though single readings can be large; an effect the other way counts as inactive or inconclusive.

Key:
[1] = Cell Viability - BJ (AID 421; calls by dose curve;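 also: potency is read from the fitted curve at half-maximal effect; cells exposed to compound for 40 hours at 37 °C before readout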); conditions: BJ fibroblast viability, qHTS
Procedure, shortened: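 Cytotoxicity as drop in intracellular ATP (CellTiter-Glo, 20 min RT) after 40 hr compound exposure of BJ fibroblasts at 37 °C. Titrations scaled between DMSO and 100 uM tamoxifen, Hill-fitted for AC50.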

[2] = Cell Viability - Jurkat (AID 426;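 active = dose-dependent loss of cell ATP signal giving a full or clear fitted curve, ranked by lower potency value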;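 also: potency is read from the fitted curve at half-maximal effect; cells exposed to compound for 40 hours at 37 °C before ATP read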); conditions: qHTS
Procedure, shortened: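 Cytotoxicity was scored as loss of cellular ATP, measured by luciferase-based luminescence, in Jurkat clone E6-1 cells after 40 h compound treatment; tamoxifen and doxorubicin served as positive controls.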

[3] = Cell Viability - Hek293 (AID 427;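 active = compounds whose dose-response curve shows a full or clear partial loss of cell viability, called from curve shape rather than a numeric limit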;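 also: potency is read from the fitted curve at half-maximal effect; cells exposed to compound for 40 hours at 37 °C before reading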); conditions: qHTS
Procedure, shortened: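 Luminescent ATP content (CellTiter-Glo, 20 min at room temperature) was measured after a 40 hr, 37 °C compound exposure of HEK293 cells. AC50 values came from Hill-equation fits of qHTS concentration-response data normalized to DMSO and 100 uM tamoxifen.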

[4] = Cell Viability - HepG2 (AID 433; calls by dose curve;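 also: potency is read from the fitted curve at half-maximal effect; potency for ATP loss meaning cytotoxicity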); conditions: qHTS
Procedure, shortened: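 Cytotoxicity read as ATP loss (CellTiter-Glo luminescence) after 40 hr compound exposure of HepG2, 1500 cells/well, 37 °C. AC50 by Hill equation; 0% set by DMSO, 100% inhibition by 100 uM tamoxifen.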

[5] = Cell Viability - MRC5 (AID 434; calls by dose curve;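 also: potency is read from the fitted curve at half-maximal effect; cells exposed to compound for 40 hours at 37 °C; potency reflects cytotoxicity seen as loss of intracellular ATP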); conditions: MRC5 lung fibroblast viability, qHTS
Procedure, shortened: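 Decrease in intracellular ATP, quantified by luciferase light output, reflects compound toxicity toward MRC5 cells exposed for 40 hr in complete culture medium. Concentration-response curves, scaled between DMSO and 100 uM tamoxifen, gave AC50 values.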

[6] = Cell Viability - SK-N-SH (AID 435; calls by dose curve; also: potency is read from the fitted curve at half-maximal effect); conditions: SK-N-SH neuroblastoma cell viability qHTS
Procedure, shortened: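 qHTS cytotoxicity: CellTiter-Glo ATP luminescence after 40 h compound exposure of human neuroblastoma SK-N-SH cells at 37 °C. AC50 derived by Hill-equation fitting, with DMSO as basal and 100 uM tamoxifen as full inhibition.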

[7] = Cell Viability - N2a (AID 540); conditions: N2a mouse neuroblastoma cell viability; at 92.2 µM (top of the series);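 also: plate controls were DMSO alone for no effect and tamoxifen control for full effect; nearly all actives have a fitted effect of over 45% in size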
Procedure, shortened: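 In this qHTS cytotoxicity screen, ATP-dependent luciferase luminescence reports viable N2a cells after a 40 hr compound exposure in complete culture medium. Potencies are AC50 values from standard Hill equation fits.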

[8] = Cell Viability - NIH 3T3 (AID 541); conditions: NIH 3T3 cell viability, qHTS; at 92.2 µM (top of the series);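 also: plate controls were DMSO alone for no effect and tamoxifen positive control for full effect; nearly all actives have a fitted effect of over 25% in size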
Procedure, shortened: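 In this cytotoxicity screen, acute toxicity is scored as an ATP drop measured by CellTiter-Glo in NIH 3T3 fibroblasts following a 40 hr, 37 °C incubation with compound.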

[9] = Cell Viability - HUV-EC-C (AID 542); also: % is scaled to controls: 0 for no effect and ±100 for the full control effect; nearly all actives have a fitted effect of over 35% in size
Procedure, shortened: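 Concentration-dependent ATP loss in HUV-EC-C cells is the measure. Exposure lasts 40 hr at 37 °C; luminescence follows CellTiter-Glo addition, and Hill fits give AC50.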

[10] = Cell Viability - H-4-II-E (AID 543); also: % is scaled to controls: 0 for no effect and ±100 for the full control effect; nearly all actives have a fitted effect of over 35% in size
Procedure, shortened: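 AC50 from Hill-modelled qHTS concentration-response curves. H-4-II-E rat hepatoma cells in complete medium, 40 hr exposure at 37 °C, viability by CellTiter-Glo ATP luminescence.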

[11] = Cell Viability - SH-SY5Y (AID 544);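 also: 0% = DMSO alone and -100% = 100 µM tamoxifen; nearly all actives have a fitted effect of over 55% in size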
Procedure, shortened: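 Quantitative HTS in SH-SY5Y neuroblastoma cells, 40 hr treatment at 37 °C, ATP content by luciferase luminescence; AC50 from Hill fits.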

[12] = Cell Viability - Renal Proximal Tubule (AID 545);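 also: 0% = DMSO only and -100% = 100 µM tamoxifen; nearly all actives have a fitted effect of over 40% in size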
Procedure, shortened: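 Viability taken as intracellular ATP (CellTiter-Glo luminescence) after 40 hr, 37 °C compound treatment of primary proximal tubule cells from rat kidney, 1000 cells/well; Hill-equation fits of qHTS concentration-response data gave AC50.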

[13] = Cell Viability - Mesenchymal (AID 546);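 also: cells exposed to compound for 40 hours before reading; 0% = DMSO only and -100% = 100 µM tamoxifen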
Procedure, shortened: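 In this qHTS cytotoxicity format, glomerulus-derived human mesenchymal kidney cells received compound for 40 hr, then luciferase-based ATP quantitation. Concentration-response data were fitted with the Hill equation.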

[14] = Cellular Toxicity (caspase-3) HepG2 (AID 654);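 also: cells exposed to compound for 16 hours before reading; 0% = DMSO alone and 100% = caspase signal from 100 µM tamoxifen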
Procedure, shortened: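 Concentration-response AC50 values reflect caspase-3/7 induction in HepG2 cells after 16 hours of compound exposure, quantified by luminescence from liberated aminoluciferin and referenced to 100 uM tamoxifen as full stimulation.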

[15] = Cellular Toxicity (caspase-3) Jurkat (AID 655);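 also: cells exposed to compound for 16 h at 37 °C before reading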
Procedure, shortened: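 Luminescent Caspase-Glo 3/7 read-out (20 min, room temperature) after 16 h compound treatment at 37 C of 5000 Jurkat cells per well. AC50 derived by Hill-equation fitting, scaled between DMSO basal and 100 uM tamoxifen stimulation.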

[16] = Cellular Toxicity (caspase-3) HUV-EC-C (AID 656);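 also: 0% = DMSO basal and 100% = 100 µM tamoxifen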
Procedure, shortened: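 Luminescent Caspase-Glo 3/7 readout after 16 h, 37 °C compound exposure of HUV-EC-C endothelial cells, 1000 per well, complete medium. AC50 derived by Hill fitting, with DMSO as baseline and 100 uM tamoxifen as full activation.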

[17] = Cellular Toxicity (caspase-3) SHSY5Y (AID 657)
Procedure, shortened: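 Luminescent Caspase-Glo 3/7 read-out, 1 hr room temperature, follows 16 hours of compound treatment of SH-SY5Y cells at 37 °C. Normalization: DMSO basal, 10 uM staurosporine as 100%; AC50 values from Hill-equation concentration-response fits.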

[18] = Cellular Toxicity (caspase-3) BJ (AID 658);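 also: 0% = DMSO basal and 100% = 10 µM staurosporine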
Procedure, shortened: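 Plated BJ cells (1000/well) rested 5 hr, received compound for 16 hr at 37 °C, then Caspase-Glo 3/7 reagent for 1 hr at room temperature before luminescence reading.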

[19] = Cellular Toxicity (caspase-3) MRC-5 (AID 659);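 also: 0% = DMSO basal and 100% = 10 µM staurosporine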
Procedure, shortened: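 Apoptosis readout in MRC-5 cells: luciferase light generated after caspase 3/7 cleaves a peptide-aminoluciferin substrate, measured post 16 hr compound incubation at 37 °C.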

[20] = Cellular Toxicity (caspase-3) Mesangial (AID 660);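 also: combined caspase 3 and 7 activity read by Caspase-Glo luminescence; cells exposed to compound for 16 h before the caspase read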
Procedure, shortened: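 AC50 values come from Hill-equation fits of caspase 3/7 activation, measured as Caspase-Glo luminescence in human glomerular mesangial cells exposed to compound for 16 h at 37 °C; 100% set by 100 uM tamoxifen.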

[21] = Cellular Toxicity (caspase-3) SK-N-SH (AID 661);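 also: 0% = DMSO basal and 100% = 10 µM staurosporine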
Procedure, shortened: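 Apoptosis readout in SK-N-SH neuroblastoma: Caspase-Glo 3/7 luminescence following 16 hr treatment in complete culture medium. Normalization used DMSO and 10 uM staurosporine controls.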

[22] = Cellular Toxicity (caspase-3) H-4-II-E (AID 663);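 also: cells exposed to compound for 16 hr before readout; 0% = DMSO basal and 100% = 100 µM tamoxifen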
Procedure, shortened: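 Caspase 3/7 activation measured in H-4-II-E cells in complete culture medium after 16 hr treatment at 37 °C, using luciferase-coupled substrate readout; AC50 values come from Hill-equation fits of normalized concentration-response data.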

[23] = Cellular Toxicity (caspase-3) N2a (AID 665);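 also: compound exposure lasted 16 h at 37 °C before readout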
Procedure, shortened: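 Concentration-response qHTS: compound-induced caspase-3/7 luminescence in N2a cells (16 h, 37 °C), relative to DMSO and 10 uM staurosporine controls; AC50 obtained using the standard Hill equation.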

[24] = Cellular Toxicity (caspase-3) NIH 3T3 (AID 666);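 also: caspase signal read after 16 h compound exposure; 0% = DMSO basal and 100% = 100 µM tamoxifen stimulation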
Procedure, shortened: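 Activity: caspase-3/7 induction, NIH 3T3 cells, 16 hr treatment at 37°C, luminescent Caspase-Glo detection; AC50 via Hill equation.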

[25] = Cellular Toxicity (caspase-3) Renal Proximal Tubule (AID 667);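 also: cells exposed to compound for 16 hours at 37 °C before detection; 0% = DMSO basal and 100% = 10 µM staurosporine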
Procedure, shortened: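 Caspase 3/7 activation measured by luminescent aminoluciferin release in primary rat proximal tubule cells after 16 hr compound exposure at 37 °C. AC50 from Hill-fitted concentration-response, scaled between DMSO and 10 uM staurosporine.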

[26] = molecular target: Cytochrome P450 3A4 (Homo sapiens) (UniProt P08684); experiment: qHTS Assay for Inhibitors and Substrates of Cytochrome P450 3A4 (AID 884); also: % is scaled to controls: 0 for no effect and ±100 for the full control effect; nearly all actives have a fitted effect of over 50% in size
Procedure, shortened: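 Luminescent readout of luciferin produced by CYP3A4 (20 nM) dealkylation of Luciferin-PPXE, 25 uM (its KM). NADPH-driven reaction ran 60 min at RT after 10 min compound preincubation; data scaled to 57 uM ketoconazole as 100% inhibition.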

[27] = Cell Viability - LYMP2-001 (AID 921);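 also: 0% = DMSO only and full inhibition = tetraoctylammonium bromide control wells; nearly all actives have a fitted effect of over 70% in size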
Procedure, shortened: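 Cellular ATP loss read by luciferase luminescence after 24 h compound exposure at 37 C in complete medium. LYMP2-001 lymphoblastoid cells, 2500/well; qHTS concentration-response data fitted with Hill equation for AC50.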

[28] = MultiTox-Fluor Cytotoxicity Assay - LYMP1-001 - Dead Cells (AID 946)
Procedure, shortened: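 Cytotoxicity as increased dead-cell protease fluorescence (bis-AAF-R110, 485/520 nm), read 60 min after MultiTox-Fluor reagent. Human lymphoblastoid line exposed 16 h; Hill-fitted AC50, with DMSO as 0% and 15 uM tetraoctylammonium bromide as 100%.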

[29] = MultiTox-Fluor Cytotoxicity Assay - LYMP1-001 - Live Cells (AID 947);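 also: 0% = DMSO only and full inhibition = tetraoctylammonium bromide control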
[30] = Cell Viability - LYMP1-002 - Assay at 16 hr (AID 948);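 also: 0% = DMSO alone and full effect = 92 µM tetraoctylammonium bromide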
Procedure, shortened: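 ATP luminescence (CellTiter-Glo) was measured after 16 hr compound exposure at 37 C of 2500 lymphoblastoid LYMP1-002 cells per well. Concentration-response curves were fitted with the Hill equation to give AC50.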

[31] = MultiTox-Fluor Cytotoxicity Assay - LYMP1-002 - Live Cells (AID 955); also: % is scaled to controls: 0 for no effect and ±100 for the full control effect
Procedure, shortened: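 In this qHTS viability format, lymphoblastoid cells (LYMP1-002, human) received compound for 16 hr at 37 C. Fluorogenic GF-AFC cleavage by viable cells was detected at 405/510 nm after 1 h at room temperature.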

[32] = MultiTox-Fluor Cytotoxicity Assay - LYMP1-003 - Dead Cells (AID 961); also: nearly all actives have a fitted effect of over 70% in size
Procedure, shortened: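 Dead-cell protease release, detected as bis-AAF-R110 fluorescence at 485/520 nm, was measured in LYMP1-003 cells after 16 h compound treatment at 37 C. AC50 values came from Hill-modeled qHTS curves normalized to DMSO (0%) and 15 uM tetraoctylammonium bromide (100%).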

[33] = MultiTox-Fluor Cytotoxicity Assay - LYMP1-003 - Live Cells (AID 962);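 also: 0% = DMSO only and full loss = 92 µM tetraoctylammonium bromide; cytotoxic hits lower the live-cell protease signal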
Procedure, shortened: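 Human lymphoblastoid line LYMP1-003 in complete culture medium, treated 16 hr with titrated compounds. Viable cells quantified via cell-permeant GF-AFC substrate fluorescence; AC50 derived by Hill fitting.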

[34] = Cell Viability - LYMP1-003 - Assay at 24 hr (AID 963);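 also: plate controls were DMSO only for no effect and tetraoctylammonium bromide positive control for full effect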
Procedure, shortened: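 The lymphoblastoid line was treated with titrated compounds for 24 hours, and viable cell number estimated from luciferase-based ATP luminescence.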

[35] = Cell Viability - LYMP1-003 - Assay at 40 hr (AID 964); also: % is scaled to controls: 0 for no effect and ±100 for the full control effect; nearly all actives have a fitted effect of over 60% in size
Procedure, shortened: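 Acute toxicity is scored as a concentration-dependent loss of intracellular ATP in LYMP1-003 cells (2500/well, complete medium) after 40 hr at 37 C, measured by CellTiter-Glo luminescence; AC50 values derive from standard Hill modelling.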

[36] = Cell Viability - LYMP2-003 (AID 965);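 also: cells exposed to compounds for 24 h before reading; 0% = DMSO only and full effect = 92 µM tetraoctylammonium bromide; nearly all actives have a fitted effect of over 50% in size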
Procedure, shortened: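 CellTiter-Glo luminescence quantified ATP loss after 24 h compound treatment of LYMP2-003 lymphoblastoid cells at 37 C. Titration series were fitted with the standard Hill equation to give AC50.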

[37] = Cell Viability - LYMP2-004 (AID 966);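 also: plate controls were DMSO only for no effect and tetraoctylammonium bromide control for full effect; nearly all actives have a fitted effect of over 65% in size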
Procedure, shortened: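 Viable-cell number estimated from ATP luminescence (CellTiter-Glo) in 2500 human lymphoblastoid cells/well after 24 hr at 37 C with compound. AC50 fitted to the standard Hill equation.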

[38] = Cell Viability - LYMP2-005 (AID 967);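 also: plate controls were DMSO only for no effect and 92 µM tetraoctylammonium bromide control for full effect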
Procedure, shortened: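 LYMP2-005 human lymphoblastoid cells (2500/well) were treated with compounds for 24 h at 37 C. Intracellular ATP was then measured by CellTiter-Glo luminescence after 30 min at room temperature. AC50 values came from Hill-equation fits of qHTS concentration-response data.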

[39] = Cell Viability - LYMP2-009 (AID 968)
[40] = Cell Viability - LYMP2-011 (AID 969)
Procedure, shortened: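 Cells seeded at 2500 per well rest 5 hr before compound addition, then incubate 24 hr at 37 C. CellTiter-Glo reagent is added for 30 min at room temperature before luminescence detection.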

[41] = Cell Viability - LYMP2-013 (AID 970)
Procedure, shortened: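 In complete culture medium, human lymphoblastoid cells were dosed for 24 hr at 37 C, with tetraoctylammonium bromide (6.4pM to 92 uM) as positive control. Viability reflects luciferase-based ATP signal; AC50 derived from concentration-response curves.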

[42] = Cell Viability - LYMP2-017 (AID 972)
Procedure, shortened: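 In this qHTS format, lymphoblastoid cells in complete medium receive test compound for a day at 37 C before ATP content is quantified by luciferase luminescence. Reported AC50 figures come from standard Hill-equation curve fitting.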

[43] = Cell Viability - LYMP2-019 (AID 973)
Procedure, shortened: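 AC50 values come from Hill-equation modelling of qHTS concentration-response curves, where viability is measured as luciferase-based ATP luminescence in the lymphoblastoid line after 24 hr compound exposure in complete culture medium.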

[44] = Cell Viability - LYMP2-021 (AID 974)
Procedure, shortened: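 In qHTS format, compounds are tested against 2500 lymphoblastoid cells per well for 24 h; viable cell number is inferred from ATP-driven luciferase light, and Hill-equation fitting yields AC50 values.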

[45] = Cell Viability - LYMP2-023 (AID 975)
Procedure, shortened: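 In this qHTS, ATP-based luciferase luminescence (CellTiter-Glo) is quantified in human lymphoblastoid cells after 24 hr compound treatment at 37 C; tetraoctylammonium bromide serves as positive control. Concentration-response curves are Hill-fitted to give AC50.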

Cytochrome P450 3A4 (Homo sapiens), sequence (P08684 whole entry, looked up): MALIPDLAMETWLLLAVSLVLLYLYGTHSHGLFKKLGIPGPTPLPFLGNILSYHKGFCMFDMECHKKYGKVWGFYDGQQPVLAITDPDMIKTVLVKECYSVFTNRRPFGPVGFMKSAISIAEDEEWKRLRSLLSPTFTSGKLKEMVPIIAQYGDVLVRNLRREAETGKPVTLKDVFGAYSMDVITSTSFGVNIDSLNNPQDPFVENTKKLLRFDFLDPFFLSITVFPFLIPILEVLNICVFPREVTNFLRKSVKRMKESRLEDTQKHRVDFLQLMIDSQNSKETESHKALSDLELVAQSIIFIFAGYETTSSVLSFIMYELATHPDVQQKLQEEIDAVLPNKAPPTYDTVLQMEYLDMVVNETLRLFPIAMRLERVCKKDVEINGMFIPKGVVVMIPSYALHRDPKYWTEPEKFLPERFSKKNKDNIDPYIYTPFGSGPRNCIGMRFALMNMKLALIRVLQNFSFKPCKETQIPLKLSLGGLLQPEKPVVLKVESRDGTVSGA

CC(C)COC(=O)c1ccccc1C(=O)OCC(C)C
inactive: Potency [1] > 92 µM | Potency [2] > 92 µM | Potency [3] > 92 µM | Potency [4] > 92 µM | Potency [5] > 92 µM | Potency [6] > 92 µM | activity change, negative = cytotoxicity [7] -12.6% | activity change, negative = cytotoxicity [8] -26.2% | outcome [9] | outcome [10] | outcome [11] | outcome [12] | outcome [13] | outcome [14] | outcome [15] | outcome [16] | outcome [17] | outcome [18] | outcome [19] | outcome [20] | outcome [21] | outcome [22] | outcome [23] | outcome [24] | outcome [25] | Potency [26] | outcome [27] | Potency [28] | outcome [29] | outcome [30] | outcome [31] | Potency [32] | outcome [33] | outcome [34] | Potency [35] | outcome [36] | outcome [37] | outcome [38] | outcome [39] | outcome [40] | outcome [41] | outcome [42] | outcome [43] | outcome [44] | outcome [45]
